Reference: PubChem BioAssay (NCATS)
Where “and” joins values, the source holds several entries; their conditions need not be identical. Identical values can stand only once. Records with an inconclusive call do not appear. Calls of active or inactive are those of the source. The call rests on the fitted dose curve; in most records, active means well fitted curve in the direction sought with a large enough effect; inconclusive means small, poorly fitted or top-dose-only effect, or another doubt; inactive means no such curve, though single readings can be large; an effect the other way counts as inactive or inconclusive.

Legend:
[1] = target: N-terminal Xaa-Pro-Lys N-methyltransferase 1 (Homo sapiens) (UniProt Q9BV86); test: qHTS Assay for Inhibitors of N-terminal methyltransferase 1 (NTMT1): LOPAC validation of the NTMT1 SAHH-coupled ThioGlo3 Assay (AID 1347143);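 further: SAH from peptide methylation measured as thiol fluorescence via SAHH coupling and ThioGlo3; nearly all actives have a fitted effect of over 70% in size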; further: potency means the concentration at half of the fitted maximal effect
Method in brief: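 Recombinant human NTMT1 (125nM) was pre-incubated 1 min at room temperature with compounds over a concentration range, then a mix of 100uM SAM, 10uM SAHH and 15uM ThioGlo3 (concentrations in added reagent) was added. ThioGlo3 fluorescence (ex 340/em 450nm) after 30 min was normalized to the initial reading.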

[2] = system: Zika virus NS2B-NS3 protease (unlinked); test: Optimization of GU AMC qHTS for Zika virus inhibitors: Unlinked NS2B-NS3 protease assay (AID 1347151); further: nearly all actives have a fitted effect of over 80% in size; further: potency means the concentration at half of the fitted maximal effect
Method in brief: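 Noncovalent NS2B hydrophilic domain–NS3 protease complex (25 nM final) in 10 mM Tris-HCl pH 8.0, 0.01% Tween 20; AMC substrate, room temperature 15 min (~20% conversion); fluorescence change normalized, 4-parameter Hill fit.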

[3] = system: Zika virus NS2B-NS3 protease; test: Primary screen GU AMC qHTS for Zika virus inhibitors (AID 1347154); further: nearly all actives have a fitted effect of over 70% in size; further: potency means the concentration at half of the fitted maximal effect
Method in brief: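 Unlinked Zika NS2B hydrophilic domain–NS3 protease complex at 25 nM in 10 mM Tris-HCl pH 8.0, 0.01% Tween 20, with an AMC peptide substrate. Fluorescence change (340/450 nm) over 15 min at room temperature, normalized to controls, fitted to 4-parameter Hill.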

[4] = qHTS of pediatric cancer cell lines to identify multiple opportunities for drug repurposing: Confirmatory screen for RD cells (AID 1347124);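 further: cells exposed to compound for 48 h before viability readout; nearly all actives have a fitted effect of over 65% in size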; further: potency means the concentration at half of the fitted maximal effect
Method in brief: (§1)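 Viability after 48 h compound treatment at 37C, 500-1,000 cells/well, read as ATP luminescence with CellTiter-Glo. Primary screens used 11-point (MIPE, 0.78 nM-46 µM) or 8-point (NPC, 0.59 nM-46 µM) final concentrations; follow-up screens used 11-point dilutions.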

[5] = qHTS of pediatric cancer cell lines to identify multiple opportunities for drug repurposing: Confirmatory screen for Rh18 cells (AID 1347125); further: nearly all actives have a fitted effect of over 55% in size; further: potency means the concentration at half of the fitted maximal effect
Method in brief: as §1

[6] = qHTS of pediatric cancer cell lines to identify multiple opportunities for drug repurposing: Confirmatory screen for Rh30 cells (AID 1347126); further: nearly all actives have a fitted effect of over 55% in size; further: potency means the concentration at half of the fitted maximal effect
Method in brief: as §1

[7] = qHTS of pediatric cancer cell lines to identify multiple opportunities for drug repurposing: Confirmatory screen for Saos-2 cells (AID 1347127); further: nearly all actives have a fitted effect of over 60% in size
Method in brief: as §1

Furin (Homo sapiens) = Furin (Homo sapiens) (UniProt P09958); test: Furin counterscreen qHTS for Zika virus inhibitors (AID 1347149); further: nearly all actives have a fitted effect of over 70% in size; further: potency means the concentration at half of the fitted maximal effect
Method in brief: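 Fluorogenic cleavage of BOC-RVRR-AMC (2 microM final, Km ~15 µM) was monitored (ex 340, em 450 nm) at 37C after 15 min RT preincubation of 5 nM furin with compounds in HEPES pH 7.0 buffer with CaCl2 and Triton X-100. Percent inhibition was fitted to a 4-parameter Hill curve.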

[8] = system: Zika virus NS2B-NS3 protease (linked construct); test: Confirmatory screen NINDS AMC qHTS for Zika virus inhibitors (AID 1347152); further: nearly all actives have a fitted effect of over 70% in size; further: potency means the concentration at half of the fitted maximal effect
Method in brief: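 Linked NS2B-NS3 protease, 1 nM, in 10 mM Tris-HCl pH 8.0, 0.01% Tween 20; compounds preincubated 15 min at room temperature. Nle-KRR-AMC 10 microM (Km 18.3 µM); 15-min fluorescence change (340/450 nm) fitted to 4-parameter Hill.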

[9] = qHTS of pediatric cancer cell lines to identify multiple opportunities for drug repurposing: Confirmatory screen for U-2 OS cells (AID 1347122); further: nearly all actives have a fitted effect of over 65% in size; further: potency means the concentration at half of the fitted maximal effect
Method in brief: as §1

[10] = qHTS of pediatric cancer cell lines to identify multiple opportunities for drug repurposing: Confirmatory screen for Rh41 cells (AID 1347123);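 further: 48 h compound exposure; nearly all actives have a fitted effect of over 60% in size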; further: potency means the concentration at half of the fitted maximal effect
Method in brief: as §1

[11] = qHTS of pediatric cancer cell lines to identify multiple opportunities for drug repurposing: Confirmatory screen for OHS-50 cells (AID 1347128);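 further: compound exposure lasted 48 h at 37 degrees C; nearly all actives have a fitted effect of over 55% in size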
Method in brief: as §1

[12] = qHTS of pediatric cancer cell lines to identify multiple opportunities for drug repurposing: Confirmatory screen for SK-N-SH cells (AID 1347129);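 further: cells exposed to compound for 48 h before viability read; nearly all actives have a fitted effect of over 60% in size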; further: potency means the concentration at half of the fitted maximal effect
Method in brief: as §1

[13] = system: Zika virus NS2B-NS3 protease (unlinked complex); test: Confirmatory screen GU AMC qHTS for Zika virus inhibitors (AID 1347153); further: nearly all actives have a fitted effect of over 70% in size
Method in brief: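 Compounds were preincubated 15 min at room temperature with 25 nM noncovalent NS2B-NS3 protease at pH 8.0; AMC substrate added at 10 microM and 15-min fluorescence gain (340/450 nm) converted to percent inhibition, fitted 4-parameter.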

[14] = qHTS of pediatric cancer cell lines to identify multiple opportunities for drug repurposing: Confirmatory screen for TC32 cells (AID 1347118);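 further: potency means the concentration at half of the fitted maximal effect; cells exposed to compound for 48 h before the read; nearly all actives have a fitted effect of over 65% in size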
Method in brief: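 Luminescent ATP read-out (CellTiter-Glo) of metabolically active TC32 cells after 48 h exposure. Concentration-response curves came from 11-point (MIPE, 0.78 nM–46 µM) or 8-point (NPC, 0.59 nM–46 µM) primary titrations; follow-up used 11 points.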

[15] = system: Zika virus NS2B-NS3 protease (unlinked complex); test: Primary screen GU Rhodamine qHTS for Zika virus inhibitors: Unlinked NS2B-NS3 protease assay (AID 1347159); further: nearly all actives have a fitted effect of over 60% in size; further: potency means the concentration at half of the fitted maximal effect
Method in brief: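 Percent inhibition derives from the 15-min fluorescence change (ex 480, em 540 nm), normalized to no-enzyme and no-inhibitor wells. Reactions contained 25 nM NS2B-NS3 complex and 1.5 microM substrate in 10 mM Tris-HCl pH 8.0.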

[16] = system: Zika virus NS2B-NS3 protease (linked construct); test: Primary screen NINDS Rhodamine qHTS for Zika virus inhibitors (AID 1347160); further: nearly all actives have a fitted effect of over 55% in size; further: potency means the concentration at half of the fitted maximal effect
Method in brief: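 In 10 mM Tris-HCl pH 8.0 containing 0.01% Tween 20, linked NS2B-NS3 protease (25 nM final) is exposed to test compounds for 15 min. Cleavage of 1.5 microM Rhodamine110 substrate is tracked by fluorescence over 15 min.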

[17] = Confirmatory screen GU Rhodamine qHTS for Zika virus inhibitors qHTS (AID 1347157)
Method in brief: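 Noncovalent NS2B hydrophilic domain/NS3 protease complex (25 nM final) in 10 mM Tris-HCl pH 8.0, 0.01% Tween 20, preincubated 15 min with compounds (up to 114 microM), then 1.5 microM Rhodamine110 substrate. Fluorescence change over 15 min fitted to 4-parameter Hill.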

Measured: Potency

Chain of Furin (Homo sapiens) (P09958 whole entry, looked up): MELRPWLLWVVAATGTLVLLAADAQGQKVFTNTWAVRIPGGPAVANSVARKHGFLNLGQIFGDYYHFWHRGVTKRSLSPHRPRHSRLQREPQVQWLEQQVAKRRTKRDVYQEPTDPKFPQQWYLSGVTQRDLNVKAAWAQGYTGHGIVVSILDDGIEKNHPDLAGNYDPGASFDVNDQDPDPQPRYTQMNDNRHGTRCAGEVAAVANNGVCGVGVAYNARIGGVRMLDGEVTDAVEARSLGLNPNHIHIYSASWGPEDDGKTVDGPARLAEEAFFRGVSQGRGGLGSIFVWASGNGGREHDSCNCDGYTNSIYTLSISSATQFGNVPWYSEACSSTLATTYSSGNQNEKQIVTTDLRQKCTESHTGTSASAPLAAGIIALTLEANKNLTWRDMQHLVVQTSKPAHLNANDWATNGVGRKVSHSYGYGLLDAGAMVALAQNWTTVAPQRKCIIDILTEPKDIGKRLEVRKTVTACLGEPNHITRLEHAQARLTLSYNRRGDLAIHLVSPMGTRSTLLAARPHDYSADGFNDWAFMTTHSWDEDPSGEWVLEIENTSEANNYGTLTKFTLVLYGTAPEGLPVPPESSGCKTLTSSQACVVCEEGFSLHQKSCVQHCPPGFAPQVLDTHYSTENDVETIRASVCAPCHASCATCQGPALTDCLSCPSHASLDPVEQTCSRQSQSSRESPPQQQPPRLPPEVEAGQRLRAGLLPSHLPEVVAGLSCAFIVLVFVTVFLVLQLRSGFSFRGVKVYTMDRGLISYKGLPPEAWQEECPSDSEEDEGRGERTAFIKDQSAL
Chain of N-terminal Xaa-Pro-Lys N-methyltransferase 1 (Homo sapiens) (Q9BV86 whole entry, looked up): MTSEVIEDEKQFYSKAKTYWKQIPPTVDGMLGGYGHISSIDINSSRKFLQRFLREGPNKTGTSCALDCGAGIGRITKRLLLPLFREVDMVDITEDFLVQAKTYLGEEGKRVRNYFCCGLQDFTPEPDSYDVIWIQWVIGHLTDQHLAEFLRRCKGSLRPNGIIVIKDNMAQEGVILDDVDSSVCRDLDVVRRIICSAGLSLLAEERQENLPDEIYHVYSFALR

CNC[C@H](O)c1cccc(O)c1
inactive: [1] | [2] | [3]

CC(C)(C)NCC(O)c1ccc(O)c(CO)c1 (configuration not stated)
inactive: [1] | [2] | [3]

OC(CN1CCC(Cc2ccc(F)cc2)CC1)c1ccc(Cl)cc1 (configuration not stated)
inactive: [4] | [5] | [6] | [7] | [1] | [2] | [3]

O=c1[nH]cnc2[nH]ncc12
inactive: [1] | [2] | [3]

NC(=O)c1cnccn1
inactive: [1] | [2] | [3]

CCn1cc(C(=O)O)c(=O)c2cc(F)c(N3CCNC(C)C3)c(F)c21 (configuration not stated)
active: [1] 56.2 µM | Furin (Homo sapiens) 24.1 µM | [2] 26.7 µM | [8] 24.1 µM and 27.1 µM | [3] 29.9 µM

CC(C[N+](C)(C)C)OC(N)=O (configuration not stated)
inactive: [1] | [2] | [3]

O=NN(CCCl)C(=O)NCCCl
inactive: [9] | [10] | [4] | [5] | [6] | [7] | [11] | [12] | [2] | [3]

CCC(C)N(C)C(=O)c1cc2ccccc2c(-c2ccccc2Cl)n1 (configuration not stated)
inactive: [1] | [2] | [3]

CCOC(=O)N1CCC(=C2c3ccc(Cl)cc3CCc3cccnc32)CC1
inactive: [1] | [2] | [3]

Cc1[nH]c(=O)c(C#N)cc1-c1ccc2nccn2c1
active: [1] 50.1 µM | [2] 21.2 µM
inactive: Furin (Homo sapiens) | [8] | [13] | [3]

Cc1ccccc1C(OCCN(C)C)c1ccccc1 (configuration not stated)
inactive: [1] | [2] | [3]

NS(=O)(=O)c1cc2c(cc1Cl)NC=NS2(=O)=O
inactive: [1] | [2] | [3]

C[C@]12CCC(=O)C=C1CC[C@@H]1[C@@H]2[C@@H](O)C[C@@]2(C)[C@H]1CC[C@]2(O)C(=O)CO
inactive: [1] | [2] | [3]

Nc1ccc(S(=O)(=O)Nc2ccnn2-c2ccccc2)cc1
inactive: [1] | [2] | [3]

Cc1cnc(NC(=O)C2=C(O)c3ccccc3S(=O)(=O)N2C)s1
inactive: [1] | [2] | [3]

O=C1CCc2cc(OCCCCc3nnnn3C3CCCCC3)ccc2N1
inactive: [1] | [2] | [3]

O=C(Nc1nc2ccccc2n1CCN1CCOCC1)c1cccc([N+](=O)[O-])c1
inactive: [1] | [2] | [3]

N[C@@H]1CONC1=O
inactive: [1] | [2] | [3]

COc1ccc(-c2ccc3c(N4CCOCC4)nc(N4C[C@@H](C)O[C@@H](C)C4)nc3n2)cc1CO
active: [9] 1.65 µM | [10] 0.657 µM | [4] 1.31 µM | [5] 1.31 µM | [6] 0.657 µM | [12] 8.33 µM | Furin (Homo sapiens) 24.1 µM | [8] 27.1 µM | [13] 27.1 µM | [3] 19.2 µM

NC(N)=NC(=O)c1nc(Cl)c(N)nc1N
inactive: [10] | [4] | [5] | [11] | [12]
active: [9] 7.37 µM | [1] 50.1 µM | [2] 23.8 µM

Clc1cccc(Cl)c1NC1=NCCN1
inactive: [1] | [2] | [3]

CC(C)NCC(O)COc1ccc(COCCOC(C)C)cc1 (configuration not stated)
inactive: [1] | [2] | [3]

Oc1ccc(C2CNCCc3c2cc(O)c(O)c3Cl)cc1 (configuration not stated)
active: [1] 44.7 µM | [2] 16.8 µM | [3] 12.6 µM

CCCCNc1cc(C(=O)O)cc(S(N)(=O)=O)c1Oc1ccccc1
active: [1] 50.1 µM | Furin (Homo sapiens) 27 µM | [2] 29.9 µM | [8] 27.1 µM
inactive: [13]

CN(C)c1ccc(C2Nc3ccc4ccccc4c3C3=C2C(=O)CC(C)(C)C3)cc1Br (configuration not stated)
active: [14] 15.1 µM
inactive: [4] | [3] | [15] | [16]

C1COC(NC(C2CC2)C2CC2)=N1
inactive: [1] | [2] | [3]

O=c1n(CCCN2CCN(c3cccc(Cl)c3)CC2)nc2ccccn12
active: [1] 79.4 µM | Furin (Homo sapiens) 24.1 µM | [2] 26.7 µM | [8] 24.1 µM | [3] 26.7 µM

Cc1cccc(-c2[nH]c(C(C)(C)C)nc2-c2ccc3nccnc3c2)n1
inactive: [1] | [2] | [3]

CO[C@@H]1[C@H](N(C)C(=O)c2ccccc2)C[C@H]2O[C@]1(C)n1c3ccccc3c3c4c(c5c6ccccc6n2c5c31)C(=O)NC4
inactive: [9] | [10] | [6] | [12]
active: [5] 4.14 µM

Cc1ccc(N(CC2=NCCN2)c2cccc(O)c2)cc1
inactive: [1] | [2] | [3]

CC(C)(Sc1ccc(CCN(CCCCC2CCCCC2)C(=O)NC2CCCCC2)cc1)C(=O)O
active: [2] 15 µM | [17] 1.97 µM | [15] 3.55 µM | [16] 3.98 µM
inactive: [1] | Furin (Homo sapiens)

O=C(C=Cc1ccc(/C=C/C(=O)Nc2ccc(C3=NCCN3)cc2)cc1)Nc1ccc(C2=NCCN2)cc1
inactive: [3]

COCCNCCCn1c(C(=O)CF)c(-c2ccc(C)cc2)c2c(N)ncnc21
inactive: [3]

N=c1nc(N2CCCCC2)cc(N)n1O
inactive: [2]

O=c1ncn2nc(Sc3ccc(F)cc3F)ccc2c1-c1c(Cl)cccc1Cl
inactive: [3]

CCOC(=O)C1=C[C@]2(CC)CCCN3CCc4c(n1c1ccccc41)[C@@H]32
inactive: [1] | [3]

CCCCCCCc1ccc(CCc2cccc(O)c2C(=O)O)cc1
active: [3] 8.57 µM

CC(=O)Oc1ccccc1C(=O)O
active: [2] 26.7 µM | [3] 21.2 µM

CCn1c(-c2nonc2N)nc2cnc(Oc3cccc(NC(=O)c4ccc(OCCN5CCOCC5)cc4)c3)cc21
inactive: [3]

CCc1ccc(CCOc2ccc(CC3SC(=O)NC3=O)cc2)nc1 (configuration not stated)
inactive: [3]

OCCC#Cc1nc(-c2ccc(F)cc2)c(-c2ccncc2)n1CCCc1ccccc1
inactive: [3]
